What all share (experiment): DAPPL (digital affinity profiling via proximity ligation, sequencing); 10 mM Tris-HCl pH 7.5, 50 mM NaCl, 1 mM DTT, 4% glycerol, room temperature, 30 min; GST-TFs on glutathione beads, 16-mer random dsDNA library, 0.1% formaldehyde crosslink after washing; high values mean tight binding
Common to all, as to conditions: protein: recombinant; tags: N-terminal GST; dsDNA, one strand shown

In one assay the target is T1, FLI1 (Homo sapiens, UniProt Q01543 1-452).
T1 sequence: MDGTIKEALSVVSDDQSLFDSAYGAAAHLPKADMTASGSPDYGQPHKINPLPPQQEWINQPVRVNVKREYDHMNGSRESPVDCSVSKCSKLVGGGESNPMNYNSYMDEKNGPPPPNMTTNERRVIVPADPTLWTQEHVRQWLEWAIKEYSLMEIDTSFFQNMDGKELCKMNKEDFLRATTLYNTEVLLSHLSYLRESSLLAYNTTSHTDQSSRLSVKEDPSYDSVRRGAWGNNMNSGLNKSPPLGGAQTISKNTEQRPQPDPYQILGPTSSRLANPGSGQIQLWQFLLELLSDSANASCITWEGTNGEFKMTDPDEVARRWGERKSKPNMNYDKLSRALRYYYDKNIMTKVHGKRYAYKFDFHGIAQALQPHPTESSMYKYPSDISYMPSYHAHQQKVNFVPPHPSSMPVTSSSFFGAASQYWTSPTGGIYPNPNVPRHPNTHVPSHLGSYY
The essentials:
(§1)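 Beads coated with glutathione captured GST-fused human transcription factors that had been expressed in yeast, and the factors were then given DNA barcodes and pooled with a tag-only sample. The pools were incubated with 200 nmole of a random double-stranded 16-mer DNA library in Tris/NaCl/DTT/glycerol buffer for 30 min at room temperature, washed, crosslinked with 0.1% formaldehyde and proximity-ligated with BsaI/T4 ligase at 37 °C for 1 h. PCR amplification and Illumina NextSeq500 sequencing came last. Binding signal is each hexamer's read frequency for a factor divided by its frequency for the tag-only sample.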

A further assay has as its target T2, GABPA (Homo sapiens, UniProt Q06546 1-454).
T2 sequence: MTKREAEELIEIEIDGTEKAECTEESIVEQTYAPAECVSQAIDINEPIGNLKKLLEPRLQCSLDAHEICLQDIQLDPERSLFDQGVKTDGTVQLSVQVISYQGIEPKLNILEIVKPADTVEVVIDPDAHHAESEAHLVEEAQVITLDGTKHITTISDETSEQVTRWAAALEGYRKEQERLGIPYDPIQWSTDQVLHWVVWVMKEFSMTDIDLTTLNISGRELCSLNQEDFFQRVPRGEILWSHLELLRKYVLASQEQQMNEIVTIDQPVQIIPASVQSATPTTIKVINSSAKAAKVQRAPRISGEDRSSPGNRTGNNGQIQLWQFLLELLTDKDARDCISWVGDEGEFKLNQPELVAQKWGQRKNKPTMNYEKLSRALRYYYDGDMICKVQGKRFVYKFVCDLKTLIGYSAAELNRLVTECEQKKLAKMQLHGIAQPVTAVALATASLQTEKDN
The method in brief: as §1

The target in the next assay is T3, ERG (Homo sapiens, UniProt P11308 1-479).
T3 sequence: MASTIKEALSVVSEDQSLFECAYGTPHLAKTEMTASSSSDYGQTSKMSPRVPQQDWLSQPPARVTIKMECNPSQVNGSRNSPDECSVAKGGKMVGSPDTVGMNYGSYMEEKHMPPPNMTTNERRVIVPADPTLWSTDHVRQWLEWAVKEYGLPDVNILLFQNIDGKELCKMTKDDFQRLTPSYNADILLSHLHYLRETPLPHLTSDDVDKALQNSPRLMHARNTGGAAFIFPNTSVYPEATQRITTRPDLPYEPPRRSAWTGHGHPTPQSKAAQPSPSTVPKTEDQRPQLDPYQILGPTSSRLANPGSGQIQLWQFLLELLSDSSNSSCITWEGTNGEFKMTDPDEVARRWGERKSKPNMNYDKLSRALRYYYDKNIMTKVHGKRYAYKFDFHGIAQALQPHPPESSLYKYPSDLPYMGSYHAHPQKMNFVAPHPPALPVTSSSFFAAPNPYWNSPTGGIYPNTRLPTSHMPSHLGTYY
The essentials:
as §1

The target of another assay is ELF1 (Homo sapiens, UniProt P32519 1-619). The essentials: as §1
For the next assay, the target named is T4, EHF (Homo sapiens, UniProt Q9NZC4 1-300).
T4 sequence: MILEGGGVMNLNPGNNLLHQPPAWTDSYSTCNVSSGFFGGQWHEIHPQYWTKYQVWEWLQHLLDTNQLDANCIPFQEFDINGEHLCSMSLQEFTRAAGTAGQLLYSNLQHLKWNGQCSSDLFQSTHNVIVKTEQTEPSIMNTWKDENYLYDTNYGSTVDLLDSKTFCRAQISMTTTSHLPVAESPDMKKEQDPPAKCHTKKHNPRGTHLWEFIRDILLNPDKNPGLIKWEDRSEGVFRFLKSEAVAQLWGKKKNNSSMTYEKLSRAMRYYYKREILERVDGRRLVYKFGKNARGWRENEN
The essentials: as §1

The target in a further assay is SPI1 (Homo sapiens, UniProt P17947 1-270). The essentials:
as §1

A further assay addresses SPIB (Homo sapiens, UniProt Q01892 1-262). The method in brief: as §1
The target in the next assay is T5, ELK3 (Homo sapiens, UniProt P41970 1-407).
T5 sequence: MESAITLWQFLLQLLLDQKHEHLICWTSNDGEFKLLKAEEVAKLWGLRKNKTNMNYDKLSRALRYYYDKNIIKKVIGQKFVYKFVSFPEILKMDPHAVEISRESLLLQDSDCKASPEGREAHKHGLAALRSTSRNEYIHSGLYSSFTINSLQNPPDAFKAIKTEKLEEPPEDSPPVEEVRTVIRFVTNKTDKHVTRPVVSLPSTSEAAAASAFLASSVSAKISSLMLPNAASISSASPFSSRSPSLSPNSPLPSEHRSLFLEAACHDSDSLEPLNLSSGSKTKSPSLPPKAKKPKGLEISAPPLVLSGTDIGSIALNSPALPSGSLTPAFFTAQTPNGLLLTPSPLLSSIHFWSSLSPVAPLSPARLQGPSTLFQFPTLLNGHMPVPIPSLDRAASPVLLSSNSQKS
The essentials:
as §1

The next assay concerns the target T6, FEV (Homo sapiens, UniProt Q99581 1-238).
T6 sequence: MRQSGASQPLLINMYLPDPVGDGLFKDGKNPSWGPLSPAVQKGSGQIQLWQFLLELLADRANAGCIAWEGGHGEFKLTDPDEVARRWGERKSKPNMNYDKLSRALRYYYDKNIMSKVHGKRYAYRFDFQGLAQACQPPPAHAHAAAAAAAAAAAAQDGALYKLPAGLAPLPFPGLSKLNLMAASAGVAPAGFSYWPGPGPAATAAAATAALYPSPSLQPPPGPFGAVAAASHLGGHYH
The essentials:
as §1

The next assay addresses ETV5 (Homo sapiens, UniProt P41161 1-510). The essentials: as §1
The target of the next assay is T7, SPIC (Homo sapiens, UniProt Q8N5J4 1-248).
T7 sequence: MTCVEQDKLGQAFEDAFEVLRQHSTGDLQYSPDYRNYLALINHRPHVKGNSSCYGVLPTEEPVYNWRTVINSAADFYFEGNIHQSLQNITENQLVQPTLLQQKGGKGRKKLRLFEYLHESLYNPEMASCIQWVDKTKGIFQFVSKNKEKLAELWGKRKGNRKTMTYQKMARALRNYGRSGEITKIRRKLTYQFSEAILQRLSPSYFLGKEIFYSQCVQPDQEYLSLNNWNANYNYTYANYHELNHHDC
The essentials:
as §1

The target of another assay is ELF4 (Homo sapiens, UniProt Q99607 1-663). The essentials: as §1
The target of the next assay is ETV1 (Homo sapiens, UniProt P50549 1-477). The essentials: as §1
For another assay, the target named is T8, ERF (Homo sapiens, UniProt P50548 1-548).
T8 sequence: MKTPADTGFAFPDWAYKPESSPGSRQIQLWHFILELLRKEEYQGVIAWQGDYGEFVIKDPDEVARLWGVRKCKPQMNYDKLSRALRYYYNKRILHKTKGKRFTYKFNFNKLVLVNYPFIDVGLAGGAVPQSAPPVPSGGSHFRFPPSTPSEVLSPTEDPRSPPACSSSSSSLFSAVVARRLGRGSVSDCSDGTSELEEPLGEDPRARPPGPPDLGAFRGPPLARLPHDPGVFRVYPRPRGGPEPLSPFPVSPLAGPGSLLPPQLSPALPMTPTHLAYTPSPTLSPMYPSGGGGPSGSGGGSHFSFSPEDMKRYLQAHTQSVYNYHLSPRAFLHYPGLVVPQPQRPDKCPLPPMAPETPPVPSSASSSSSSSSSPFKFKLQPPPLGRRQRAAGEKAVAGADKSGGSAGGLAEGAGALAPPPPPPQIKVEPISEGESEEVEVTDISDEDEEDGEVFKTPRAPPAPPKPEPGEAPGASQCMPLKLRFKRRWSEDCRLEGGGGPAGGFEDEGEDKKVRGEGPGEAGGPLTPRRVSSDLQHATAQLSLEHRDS
The method in brief: as §1

A further assay has as its target T9, ETV3L (Homo sapiens, UniProt Q6ZN32 1-361).
T9 sequence: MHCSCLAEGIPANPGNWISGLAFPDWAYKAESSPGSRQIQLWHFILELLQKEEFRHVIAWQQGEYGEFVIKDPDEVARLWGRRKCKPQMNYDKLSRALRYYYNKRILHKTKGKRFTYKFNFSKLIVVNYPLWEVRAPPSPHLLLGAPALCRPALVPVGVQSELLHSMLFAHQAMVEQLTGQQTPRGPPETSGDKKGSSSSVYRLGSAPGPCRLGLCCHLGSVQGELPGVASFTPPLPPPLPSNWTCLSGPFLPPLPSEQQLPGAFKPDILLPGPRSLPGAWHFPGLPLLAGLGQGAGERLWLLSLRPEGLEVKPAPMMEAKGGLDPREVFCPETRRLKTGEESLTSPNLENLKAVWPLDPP
The method in brief: as §1

Another assay has as its target T10, ETS2 (Homo sapiens, UniProt P15036 1-469).
T10 sequence: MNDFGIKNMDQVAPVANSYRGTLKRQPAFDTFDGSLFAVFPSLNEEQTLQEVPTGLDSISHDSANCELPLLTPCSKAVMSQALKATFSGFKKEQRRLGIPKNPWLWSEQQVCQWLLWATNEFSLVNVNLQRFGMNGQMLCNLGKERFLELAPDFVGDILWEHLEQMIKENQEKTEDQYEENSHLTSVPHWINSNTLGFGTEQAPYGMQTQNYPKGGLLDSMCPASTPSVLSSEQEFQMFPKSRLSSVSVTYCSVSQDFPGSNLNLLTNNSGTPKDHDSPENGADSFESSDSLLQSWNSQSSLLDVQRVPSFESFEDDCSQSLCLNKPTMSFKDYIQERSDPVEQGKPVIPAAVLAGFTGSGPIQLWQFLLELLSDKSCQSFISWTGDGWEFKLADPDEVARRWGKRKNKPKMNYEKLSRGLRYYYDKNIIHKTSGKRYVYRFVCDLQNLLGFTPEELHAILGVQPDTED
The essentials:
as §1

A further assay deals with T11, ELF5 (Homo sapiens, UniProt Q9UKW6-2 1-255).
T11 sequence: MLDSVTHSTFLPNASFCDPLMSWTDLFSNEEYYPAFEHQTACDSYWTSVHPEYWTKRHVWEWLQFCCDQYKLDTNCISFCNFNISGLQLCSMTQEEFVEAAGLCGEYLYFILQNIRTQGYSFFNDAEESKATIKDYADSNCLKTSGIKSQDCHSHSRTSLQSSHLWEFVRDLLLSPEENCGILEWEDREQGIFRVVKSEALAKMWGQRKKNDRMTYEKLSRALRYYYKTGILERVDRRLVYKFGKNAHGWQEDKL
The essentials:
as §1

The next assay concerns the target T12, ETV3 (Homo sapiens, UniProt P41162-2 1-143).
T12 sequence: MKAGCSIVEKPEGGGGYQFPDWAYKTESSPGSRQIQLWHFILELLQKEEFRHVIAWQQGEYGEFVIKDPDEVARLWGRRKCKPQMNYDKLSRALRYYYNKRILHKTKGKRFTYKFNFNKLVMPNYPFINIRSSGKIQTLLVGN
The essentials:
as §1

The target of the next assay is ETV6 (Homo sapiens, UniProt P41212 1-452). The essentials:
as §1

Sequence of ELF1 (P32519 whole entry): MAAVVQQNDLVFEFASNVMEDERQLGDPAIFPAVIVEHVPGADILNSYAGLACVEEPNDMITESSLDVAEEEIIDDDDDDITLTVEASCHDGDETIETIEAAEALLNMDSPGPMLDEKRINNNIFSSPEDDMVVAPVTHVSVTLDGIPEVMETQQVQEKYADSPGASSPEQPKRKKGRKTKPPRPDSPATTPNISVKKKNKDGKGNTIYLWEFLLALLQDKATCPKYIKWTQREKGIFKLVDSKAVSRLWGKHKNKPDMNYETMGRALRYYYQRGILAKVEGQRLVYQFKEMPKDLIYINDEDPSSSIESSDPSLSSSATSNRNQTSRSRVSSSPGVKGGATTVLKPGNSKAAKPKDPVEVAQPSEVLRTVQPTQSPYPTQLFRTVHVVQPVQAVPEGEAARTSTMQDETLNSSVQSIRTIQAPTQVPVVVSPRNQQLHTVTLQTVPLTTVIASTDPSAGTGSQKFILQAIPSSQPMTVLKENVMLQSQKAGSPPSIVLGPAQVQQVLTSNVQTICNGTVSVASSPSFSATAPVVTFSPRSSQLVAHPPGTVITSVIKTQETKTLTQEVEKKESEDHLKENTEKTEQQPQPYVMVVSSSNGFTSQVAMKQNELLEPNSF
Sequence of ETV5 (P41161 whole entry): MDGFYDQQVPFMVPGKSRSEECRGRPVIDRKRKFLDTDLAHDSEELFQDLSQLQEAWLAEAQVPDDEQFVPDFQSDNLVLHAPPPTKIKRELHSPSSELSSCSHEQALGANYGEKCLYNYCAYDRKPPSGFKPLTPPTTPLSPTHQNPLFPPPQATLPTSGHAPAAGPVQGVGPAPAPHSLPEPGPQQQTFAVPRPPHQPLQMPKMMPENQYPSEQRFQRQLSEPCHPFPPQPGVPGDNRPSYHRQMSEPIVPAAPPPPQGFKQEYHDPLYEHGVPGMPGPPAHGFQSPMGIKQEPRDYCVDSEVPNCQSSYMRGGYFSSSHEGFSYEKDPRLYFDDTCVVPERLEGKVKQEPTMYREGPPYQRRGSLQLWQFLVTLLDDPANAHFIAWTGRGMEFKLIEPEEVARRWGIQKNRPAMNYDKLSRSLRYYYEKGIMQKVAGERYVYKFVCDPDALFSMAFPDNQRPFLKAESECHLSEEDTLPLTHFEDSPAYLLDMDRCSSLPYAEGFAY
Sequence of SPIB (Q01892 whole entry): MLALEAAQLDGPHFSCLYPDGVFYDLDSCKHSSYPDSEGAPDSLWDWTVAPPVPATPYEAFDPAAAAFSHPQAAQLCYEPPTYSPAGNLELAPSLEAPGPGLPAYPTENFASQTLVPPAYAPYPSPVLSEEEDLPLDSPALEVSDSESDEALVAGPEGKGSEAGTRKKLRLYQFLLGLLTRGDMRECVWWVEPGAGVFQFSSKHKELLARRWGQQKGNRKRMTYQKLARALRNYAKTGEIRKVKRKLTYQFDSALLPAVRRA
Sequence of ETV1 (P50549 whole entry): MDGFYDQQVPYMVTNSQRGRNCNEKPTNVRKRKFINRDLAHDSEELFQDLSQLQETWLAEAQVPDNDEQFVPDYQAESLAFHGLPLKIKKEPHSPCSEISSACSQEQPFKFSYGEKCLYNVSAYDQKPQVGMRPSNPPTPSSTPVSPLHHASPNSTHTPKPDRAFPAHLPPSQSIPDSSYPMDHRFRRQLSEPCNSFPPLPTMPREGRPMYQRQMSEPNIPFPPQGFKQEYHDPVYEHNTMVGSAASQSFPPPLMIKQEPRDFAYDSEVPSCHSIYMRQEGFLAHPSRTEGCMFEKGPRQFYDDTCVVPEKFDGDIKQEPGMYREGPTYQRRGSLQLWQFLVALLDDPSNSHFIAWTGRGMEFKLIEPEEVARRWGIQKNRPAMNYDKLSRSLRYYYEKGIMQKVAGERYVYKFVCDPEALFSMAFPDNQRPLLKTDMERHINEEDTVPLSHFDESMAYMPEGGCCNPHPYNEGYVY
Sequence of ELF4 (Q99607 whole entry): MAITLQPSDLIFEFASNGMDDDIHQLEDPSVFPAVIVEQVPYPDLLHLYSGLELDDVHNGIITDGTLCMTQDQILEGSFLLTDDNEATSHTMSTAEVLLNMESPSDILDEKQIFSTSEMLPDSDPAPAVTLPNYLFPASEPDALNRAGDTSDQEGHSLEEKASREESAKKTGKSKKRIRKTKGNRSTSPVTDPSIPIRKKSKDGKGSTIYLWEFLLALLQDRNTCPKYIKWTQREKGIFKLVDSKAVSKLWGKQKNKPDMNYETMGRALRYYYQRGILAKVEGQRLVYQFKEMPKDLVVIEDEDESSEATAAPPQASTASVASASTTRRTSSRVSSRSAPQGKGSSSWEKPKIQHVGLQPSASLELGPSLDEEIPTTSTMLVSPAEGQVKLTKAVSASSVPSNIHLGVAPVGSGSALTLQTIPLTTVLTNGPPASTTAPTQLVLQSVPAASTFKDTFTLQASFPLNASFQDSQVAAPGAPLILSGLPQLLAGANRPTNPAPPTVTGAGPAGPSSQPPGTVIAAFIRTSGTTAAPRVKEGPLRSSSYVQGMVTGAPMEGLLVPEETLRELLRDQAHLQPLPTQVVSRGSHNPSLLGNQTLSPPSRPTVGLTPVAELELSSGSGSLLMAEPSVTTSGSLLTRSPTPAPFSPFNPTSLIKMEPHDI
Sequence of ETV6 (P41212 whole entry): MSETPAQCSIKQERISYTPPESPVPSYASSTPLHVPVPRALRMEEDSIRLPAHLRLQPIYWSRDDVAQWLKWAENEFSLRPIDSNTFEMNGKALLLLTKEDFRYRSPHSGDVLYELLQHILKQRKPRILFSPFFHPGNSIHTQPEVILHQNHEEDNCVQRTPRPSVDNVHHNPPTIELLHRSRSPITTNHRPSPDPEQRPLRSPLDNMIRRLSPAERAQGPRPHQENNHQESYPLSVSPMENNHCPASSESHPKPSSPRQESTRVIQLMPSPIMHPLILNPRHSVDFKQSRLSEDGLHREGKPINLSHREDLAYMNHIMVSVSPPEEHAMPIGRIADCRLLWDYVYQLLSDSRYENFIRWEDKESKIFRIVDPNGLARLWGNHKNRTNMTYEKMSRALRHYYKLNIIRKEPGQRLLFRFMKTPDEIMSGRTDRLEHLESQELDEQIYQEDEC

With GTCCTG, the binding signal with FLI1 was 1.09 fold enrichment (6-mer frequency, TF over GST control); with GABPA, 1.05 fold enrichment (6-mer frequency, TF over GST control); with ERG, 1.17 fold enrichment (6-mer frequency, TF over GST control); with ELF1, 1.15 fold enrichment (6-mer frequency, TF over GST control); in the assay with EHF, 1.09 fold enrichment (6-mer frequency, TF over GST control); in the assay with SPI1, 1.16 fold enrichment (6-mer frequency, TF over GST control). Also, the binding signal was 1.15 fold enrichment (6-mer frequency, TF over GST control) in the assay with SPIB; 1.05 fold enrichment (6-mer frequency, TF over GST control) with ELK3; 1.1 fold enrichment (6-mer frequency, TF over GST control) in the assay with FEV; 1.08 fold enrichment (6-mer frequency, TF over GST control) in the assay with ETV5; 1.3 fold enrichment (6-mer frequency, TF over GST control) in the assay with SPIC; 1.09 fold enrichment (6-mer frequency, TF over GST control) with ELF4. The binding signal is 1.17 fold enrichment (6-mer frequency, TF over GST control) with ETV1; 1.08 fold enrichment (6-mer frequency, TF over GST control) with ERF; 1.19 fold enrichment (6-mer frequency, TF over GST control) in the assay with ETV3L; 1.02 fold enrichment (6-mer frequency, TF over GST control) with ETS2; 1.3 fold enrichment (6-mer frequency, TF over GST control) with ELF5; 1.2 fold enrichment (6-mer frequency, TF over GST control) with ETV3. The binding signal with ETV6 was 1.16 fold enrichment (6-mer frequency, TF over GST control).

The record behind these values is article PMC7862700, “An all-to-all approach to the identification of sequence-specific readers for epigenetic DNA modifications on cytosine”.
